What is called AC50 is the concentration at which the activity in the assay is half-maximal.

The results in this text go back to PubChem BioAssay (EPA / NIEHS).

Assay [1] concerns the target Estrogen receptor (Homo sapiens) (UniProt P03372). Description: ATG_hERa_XSP2: Attagene TRANS-FACTORIAL Multi-Species (XSP2) HepG2 Assay for human Estrogen Receptor (ERa) (AID 2283827). The essentials: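 Trans-activation of exogenous human ERa-Gal4 chimera read in HepG2 as reporter transcript after 24 h exposure; medium included 3 nM 6-alpha-fluorotestosterone and 1.5 nM norgestrel. Quantified by RT-PCR with capillary electrophoresis, positive-direction fitting against DMSO.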

Assay [2] has as its target Peroxisome proliferator-activated receptor gamma (Homo sapiens) (UniProt P37231). The assay can be described thus: ATG_hPPARg_XSP2: Attagene TRANS-FACTORIAL Multi-Species (XSP2) HepG2 Assay for human Peroxisome Proliferator-activated Receptor gamma (PPARg) (AID 2283829).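 Also: actives raise reporter mRNA above DMSO so AC50 reflects PPARg activation.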 An outline of the steps: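 Transient MRTU transfection, HepG2; TRANS format (exogenous NR-Gal4 chimeras). 24 h chemical exposure with 3 nM 6-alpha-fluorotestosterone and 1.5 nM norgestrel present. Readout: reporter mRNA via RT-PCR/CE fluorescence, up-direction vs DMSO.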

Assay [3] concerns the target mouse Peroxisome Proliferator-activated Receptor gamma (PPARg), Pparg (gene 19016) (UniProt P37238). The assay can be described thus: ATG_mPPARg_XSP2: Attagene TRANS-FACTORIAL Multi-Species (XSP2) HepG2 Assay for mouse Peroxisome Proliferator-activated Receptor gamma (PPARg) (AID 2283830).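 Also: hits are gains in reporter mRNA above DMSO so AC50 marks activation.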 An outline of the steps:
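Multiplexed TRANS reporter readout: after 24 h chemical exposure of transfected HepG2 cells (with 3 nM 6-alpha-fluorotestosterone, 1.5 nM norgestrel present), RNA reverse-transcribed, amplified, 6-FAM-labelled and resolved by capillary electrophoresis; mouse PPARg-Gal4 induction scored against DMSO.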

In assay [4] the target is Nuclear receptor subfamily 1 group I member 2 (Mus musculus) (UniProt O54915). Description: ATG_mPXR_XSP2: Attagene TRANS-FACTORIAL Multi-Species (XSP1) HepG2 Assay for mouse Pregnane X Receptor (PXR) (AID 2283831). An outline of the steps:
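Transient HepG2 transfection, multiplexed GAL4-UAS reporters, NR-GAL4 chimeras. 24 h compound exposure. Readout: reporter mRNA, RT-PCR, fluorescent capillary electrophoresis; positive direction vs DMSO baseline.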

The target in assay [5] is zebrafish Thyroid Hormone Receptor alpha (TRa), thraa (gene 30670) (UniProt Q98867). Description: ATG_zfTRa_XSP2: Attagene TRANS-FACTORIAL Multi-Species (XSP1) HepG2 Assay for zebrafish Thyroid Hormone Receptor alpha (TRa) (AID 2283832).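 Also: actives raise zebrafish TRa-Gal4 reporter transcript above DMSO baseline.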 An outline of the steps: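 HepG2, transient MRTU transfection, exogenous NR-Gal4 chimeras; 24 h dosing; mRNA readout via RT-PCR/CE fluorescence; positive direction vs DMSO.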

The subject of assay [6] is zebrafish Peroxisome Proliferator-activated Receptor gamma (PPARg), gene 557037. Description: ATG_zfPPARg_XSP2: Attagene TRANS-FACTORIAL Multi-Species (XSP2) HepG2 Assay for zebrafish Peroxisome Proliferator-activated Receptor gamma (PPARg) (AID 2283833).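 Also: reporter mRNA from a zebrafish PPARg GAL4 chimera measured by RT-PCR and capillary electrophoresis; actives increase reporter signal over DMSO so AC50 reflects activation.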 The essentials:
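Transfect HepG2 with multiplexed GAL4-UAS reporter constructs; dose chemical 24 h; isolate RNA, reverse-transcribe, PCR-amplify, label and digest reporter products; resolve by capillary electrophoresis. Activity taken as increase over DMSO.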

Assay [7] in a line: ATG_M_61_XSP2: Attagene TRANS-FACTORIAL Multi-Species (XSP2) HepG2 Assay for M61 Transcription Factor (Internal Marker) (AID 2283835; active = hit-call score of the fitted dose curve at least 0.9, where 1 is the maximum; inactive = score below 0.9;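 also: active means a rise in signal above the DMSO baseline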). An outline of the steps:
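Internal background marker, read as RT-PCR/capillary-electrophoresis reporter mRNA 24 h post-dose in transiently transfected HepG2 cells. Androgen receptor stimulated with 3 nM 6-alpha-fluorotestosterone plus 1.5 nM norgestrel; gain of signal versus DMSO analysed.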

For assay [8], the target named is frog Thyroid hormone Receptor alpha (TRa), thra-a (gene 397942) (UniProt P15204). The assay can be described thus: ATG_frTRa_XSP2: Attagene TRANS-FACTORIAL Multi-Species (XSP2) HepG2 Assay for frog Thyroid hormone Receptor alpha (TRa) (AID 2283839). An outline of the steps:
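Read-out: fluorescent reporter-transcript fragments resolved by capillary electrophoresis after RT-PCR and HpaI cut. Human HepG2 liver cells carry a transfected frog TRα-Gal4 chimera driving a UAS reporter; 24 h exposure, DMSO baseline, positive-direction fit.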

The target in assay [9] is human Thyroid hormone Receptor beta (TRb), THRB (gene 7068) (UniProt P10828). The assay can be described thus: ATG_hTRb_XSP2: Attagene TRANS-FACTORIAL Multi-Species (XSP2) HepG2 Assay for human Thyroid hormone Receptor beta (TRb) (AID 2283840).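 Also: actives raise reporter mRNA so potency reflects agonist-like gain of signal.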 The essentials:
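Read-out: reporter mRNA induction (RT-PCR, 6-FAM labeling, capillary electrophoresis), gain-of-signal relative to DMSO baseline. Transiently transfected HepG2 TRANS multiplex (NR-Gal4 chimeras, GAL4-UAS reporters), 24 h chemical exposure; medium contained 3 nM 6-alpha-fluorotestosterone plus 1.5 nM norgestrel.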

The test system of assay [10] is Sodium/Iodide Symporter (NIS), SLC5A5 (gene 6528). Description: CPHEA_Stoker_NIS_Inhibition_RAIU: CPHEA's Radioactive Iodide Uptake (RAIU) Assay for Sodium/Iodide Symporter (NIS) Inhibition, Stoker and Laws Labs (AID 2283841). An outline of the steps: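 HEK293T cells stably expressing human NIS (hNIS-HEK293T-EPA) were exposed to test chemicals at 0.001–100uM (0.5% final DMSO) with 125I at a final 329pM in HBSS/10mM HEPES pH 7.4. After 2 hours at room temperature and ice-cold washes, intracellular 125I was counted as CPM and normalized to DMSO wells.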

Assay [11] has as its system frog Estrogen Receptor (ER2), gene 100174814. Description: ATG_frER2_XSP2: Attagene TRANS-FACTORIAL Multi-Species (XSP2) HepG2 Assay for frog Estrogen Receptor (ER2) (AID 2283828). An outline of the steps:
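Read-out: reporter transcript levels by RT-PCR with 6-FAM primer extension, HpaI digestion and capillary electrophoresis, scored as induction over DMSO control. Transfected HepG2 carrying Xenopus ER2–GAL4 chimera; compounds incubated 24 h.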

For assay [12], the target named is human Thyroid hormone Receptor alpha (TRa), THRA (gene 7067) (UniProt P10827). Description: ATG_hTRa_XSP2: Attagene TRANS-FACTORIAL Multi-Species (XSP2) HepG2 Assay for human Thyroid hormone Receptor alpha (TRa) (AID 2283838). The essentials:
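Reporter transcripts were read by RT-PCR with fluorescent primer extension, HpaI digestion and capillary electrophoresis. These came from HepG2 cells carrying multiplexed TRa-Gal4 TRANS constructs, harvested 24 hours after dosing. The medium also held 6-alpha-fluorotestosterone (3 nM) and norgestrel (1.5 nM), and increases were fitted against DMSO.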

A short description of assay [13]: CEETOX_H295R_11DCORT_noMTC: CeeTox H295R High-throughput Steroidogenesis Assay for 11-Deoxycortisol (11DCORT), maximum tolerated concentration (MTC) filtered results only (AID 2283911; active = hit-call score of the fitted dose curve at least 0.9, where 1 is the maximum; inactive = score below 0.9). Conditions: actives raise or lower the signal. The essentials:
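H295R, OECD 456-based; 10 uM forskolin 48 h → compound (0.1% DMSO) 48 h → medium extracted, 11DCORT by LC-MS/MS. Gain/loss vs DMSO control, all concentrations kept regardless of MTT viability.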

A short description of assay [14]: CEETOX_H295R_OHPREG_noMTC: CeeTox H295R High-throughput Steroidogenesis Assay for OH-Pregnenolone (OHPREG), maximum tolerated concentration (MTC) filtered results only (AID 2283912; active = hit-call score of the fitted dose curve at least 0.9, where 1 is the maximum; inactive = score below 0.9). Conditions: actives raise or lower the signal. An outline of the steps:
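Medium 17alpha-hydroxypregnenolone quantified by reverse-phase HPLC-MS/MS after 48 h chemical exposure of forskolin-prestimulated (10 uM, 48 h) H295R, 0.1% DMSO final. Fitting bidirectional relative to DMSO; no maximum-tolerated-concentration filtering applied.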

Assay [15] can be described thus: CEETOX_H295R_OHPROG_noMTC: CeeTox H295R High-throughput Steroidogenesis Assay for OH-Progesterone (OHPROG), maximum tolerated concentration (MTC) filtered results only (AID 2283914; active = hit-call score of the fitted dose curve at least 0.9, where 1 is the maximum; inactive = score below 0.9). Conditions: actives raise or lower the signal. The essentials:
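After 48 h forskolin (10 uM) prestimulation, H295R adrenal cells received test chemical in 0.1% DMSO for 48 h. Medium 17alpha-hydroxyprogesterone was MTBE-extracted and measured by HPLC-MS/MS; gain or loss relative to DMSO, no MTT-based MTC filtering.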

Assay [16] in a line: CEETOX_H295R_CORTISOL_noMTC: CeeTox H295R High-throughput Steroidogenesis Assay for Cortisol, maximum tolerated concentration (MTC) filtered results only (AID 2283916; active = hit-call score of the fitted dose curve at least 0.9, where 1 is the maximum; inactive = score below 0.9). Conditions: actives raise or lower the signal. The essentials: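 Cortisol secretion measured by LC-MS/MS after 48 h chemical treatment (final 0.1% DMSO) of forskolin-primed (10 uM, 48 h) H295R cells; gain or loss fitted relative to DMSO, without maximum-tolerated-concentration filtering.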

Assay [17] is described as follows: CEETOX_H295R_CORTIC_noMTC: CeeTox H295R High-throughput Steroidogenesis Assay for Corticosterone (CORTIC), maximum tolerated concentration (MTC) filtered results only (AID 2283917; active = hit-call score of the fitted dose curve at least 0.9, where 1 is the maximum; inactive = score below 0.9). To be noted: actives raise or lower the signal. An outline of the steps:
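Human adrenal H295R cells were prestimulated 48 h with 10 uM forskolin, then exposed 48 h to chemical in 0.1% DMSO. Medium corticosterone was MTBE-extracted and quantified by HPLC-MS/MS; bidirectional fits versus DMSO, concentrations not MTC-filtered.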

Assay [18] in a line: CEETOX_H295R_DOC_noMTC: CeeTox H295R High-throughput Steroidogenesis Assay for DOC, maximum tolerated concentration (MTC) filtered results only (AID 2283918; active = hit-call score of the fitted dose curve at least 0.9, where 1 is the maximum; inactive = score below 0.9). To be noted: actives raise or lower the signal. The essentials: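 11-Deoxycorticosterone secreted by human adrenal H295R cells quantified by HPLC-MS/MS after 48 h chemical exposure (0.1% DMSO), following 48 h 10 uM forskolin prestimulation. Concentrations not filtered by MTT-derived MTC; bidirectional fitting.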

A short description of assay [19]: CEETOX_H295R_ESTRADIOL_noMTC: CeeTox H295R High-throughput Steroidogenesis Assay for Estradiol, maximum tolerated concentration (MTC) filtered results only (AID 2283919; active = hit-call score of the fitted dose curve at least 0.9, where 1 is the maximum; inactive = score below 0.9). Conditions: actives raise or lower the signal. An outline of the steps:
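Readout: dansyl-derivatized estradiol quantified by LC-MS/MS in medium from H295R cells dosed 48 h (0.1% DMSO) following 48 h forskolin (10 uM) prestimulation. Gain or loss of signal fitted against DMSO; no MTC filtering applied.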

Assay [20] in a line: CEETOX_H295R_PROG_noMTC: CeeTox H295R High-throughput Steroidogenesis Assay for Progesterone (PROG), maximum tolerated concentration (MTC) filtered results only (AID 2283920; active = hit-call score of the fitted dose curve at least 0.9, where 1 is the maximum; inactive = score below 0.9). Conditions: actives raise or lower the signal. The essentials: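 Progesterone secreted into medium was measured by HPLC-MS/MS after MTBE extraction, following 48 h chemical exposure (0.1% DMSO) of forskolin-prestimulated (10 uM, 48 h) H295R adrenal cells. Gain or loss fitted against DMSO; no MTC filtering.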

Inconclusive results are not listed. The source holds several records for some structures; these can differ, active in one and inactive in another. Activity calls are given as the source filed them. The calls were made as follows, unless noted: active = hit-call score of the fitted dose curve at least 0.9, where 1 is the maximum; inconclusive = response in the unintended direction; inactive = score below 0.9.

Nuclear receptor subfamily 1 group I member 2 (Mus musculus), sequence (O54915 whole entry, looked up, the tested form may be a part): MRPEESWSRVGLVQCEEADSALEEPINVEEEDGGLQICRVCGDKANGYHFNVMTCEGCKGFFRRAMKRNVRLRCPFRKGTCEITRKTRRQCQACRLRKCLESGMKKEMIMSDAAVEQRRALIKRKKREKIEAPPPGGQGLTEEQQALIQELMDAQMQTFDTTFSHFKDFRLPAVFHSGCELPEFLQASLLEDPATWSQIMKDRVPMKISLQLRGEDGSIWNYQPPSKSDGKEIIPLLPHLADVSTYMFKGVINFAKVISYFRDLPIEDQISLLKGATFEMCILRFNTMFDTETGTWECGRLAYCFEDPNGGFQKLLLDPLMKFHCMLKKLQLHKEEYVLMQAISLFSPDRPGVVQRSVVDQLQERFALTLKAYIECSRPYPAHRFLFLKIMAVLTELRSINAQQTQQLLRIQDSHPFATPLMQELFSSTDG
Estrogen receptor (Homo sapiens), sequence (P03372 whole entry, looked up, the tested form may be a part): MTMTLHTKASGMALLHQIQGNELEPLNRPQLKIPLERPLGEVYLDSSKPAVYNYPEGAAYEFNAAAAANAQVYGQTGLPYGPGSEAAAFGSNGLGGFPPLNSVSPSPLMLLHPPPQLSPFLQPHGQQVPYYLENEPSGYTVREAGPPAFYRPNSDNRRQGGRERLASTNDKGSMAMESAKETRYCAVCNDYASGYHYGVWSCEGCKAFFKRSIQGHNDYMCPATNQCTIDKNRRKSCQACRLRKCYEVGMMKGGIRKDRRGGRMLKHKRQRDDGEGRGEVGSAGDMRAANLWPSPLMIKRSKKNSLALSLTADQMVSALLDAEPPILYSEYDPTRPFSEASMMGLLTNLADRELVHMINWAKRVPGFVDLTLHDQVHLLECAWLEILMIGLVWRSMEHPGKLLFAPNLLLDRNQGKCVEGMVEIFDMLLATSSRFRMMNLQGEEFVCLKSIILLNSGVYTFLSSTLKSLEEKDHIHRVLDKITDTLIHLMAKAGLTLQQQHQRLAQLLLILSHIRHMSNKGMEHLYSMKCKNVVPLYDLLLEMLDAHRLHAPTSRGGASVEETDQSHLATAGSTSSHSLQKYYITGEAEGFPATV
human Thyroid hormone Receptor beta (TRb), THRB (gene 7068), sequence (P10828 whole entry, looked up, the tested form may be a part): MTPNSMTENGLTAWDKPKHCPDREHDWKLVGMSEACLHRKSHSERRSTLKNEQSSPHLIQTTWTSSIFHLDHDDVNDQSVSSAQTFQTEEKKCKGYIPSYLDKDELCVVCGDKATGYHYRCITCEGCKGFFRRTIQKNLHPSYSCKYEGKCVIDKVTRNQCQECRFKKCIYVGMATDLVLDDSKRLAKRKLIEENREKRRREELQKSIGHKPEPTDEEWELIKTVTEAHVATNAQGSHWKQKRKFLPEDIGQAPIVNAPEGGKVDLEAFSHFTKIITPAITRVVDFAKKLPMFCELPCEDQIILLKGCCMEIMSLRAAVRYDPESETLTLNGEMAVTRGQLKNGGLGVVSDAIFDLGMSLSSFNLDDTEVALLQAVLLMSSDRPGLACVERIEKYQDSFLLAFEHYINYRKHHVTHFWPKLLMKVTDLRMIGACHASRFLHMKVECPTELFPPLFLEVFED
zebrafish Thyroid Hormone Receptor alpha (TRa), thraa (gene 30670), sequence (Q98867 whole entry, looked up, the tested form may be a part): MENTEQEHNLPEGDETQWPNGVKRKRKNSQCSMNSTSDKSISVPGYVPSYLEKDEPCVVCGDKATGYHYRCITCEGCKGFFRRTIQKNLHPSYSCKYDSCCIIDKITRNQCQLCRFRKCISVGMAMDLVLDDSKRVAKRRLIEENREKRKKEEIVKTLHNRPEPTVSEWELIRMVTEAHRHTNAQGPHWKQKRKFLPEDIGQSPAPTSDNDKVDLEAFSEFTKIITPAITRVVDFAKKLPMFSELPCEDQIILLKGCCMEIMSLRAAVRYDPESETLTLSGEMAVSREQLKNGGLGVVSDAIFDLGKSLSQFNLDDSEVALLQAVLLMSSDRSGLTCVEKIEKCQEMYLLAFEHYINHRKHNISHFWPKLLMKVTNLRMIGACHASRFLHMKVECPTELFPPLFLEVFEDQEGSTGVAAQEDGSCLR
mouse Peroxisome Proliferator-activated Receptor gamma (PPARg), Pparg (gene 19016), sequence (P37238 whole entry, looked up, the tested form may be a part): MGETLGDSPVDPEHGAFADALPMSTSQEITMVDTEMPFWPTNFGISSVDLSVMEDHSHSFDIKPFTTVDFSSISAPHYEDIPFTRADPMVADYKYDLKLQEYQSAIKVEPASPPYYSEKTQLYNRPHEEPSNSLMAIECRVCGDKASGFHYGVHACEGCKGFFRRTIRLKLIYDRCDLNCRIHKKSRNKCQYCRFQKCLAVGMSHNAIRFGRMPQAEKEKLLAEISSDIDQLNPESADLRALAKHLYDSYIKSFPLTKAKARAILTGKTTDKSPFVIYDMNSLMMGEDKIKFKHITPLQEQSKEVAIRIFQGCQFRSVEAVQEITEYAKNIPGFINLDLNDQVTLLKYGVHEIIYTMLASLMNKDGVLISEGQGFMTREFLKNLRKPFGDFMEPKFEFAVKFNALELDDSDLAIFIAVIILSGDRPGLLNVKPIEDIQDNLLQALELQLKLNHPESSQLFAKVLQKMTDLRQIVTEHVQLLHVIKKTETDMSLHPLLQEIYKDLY
Peroxisome proliferator-activated receptor gamma (Homo sapiens), sequence (P37231 whole entry, looked up, the tested form may be a part): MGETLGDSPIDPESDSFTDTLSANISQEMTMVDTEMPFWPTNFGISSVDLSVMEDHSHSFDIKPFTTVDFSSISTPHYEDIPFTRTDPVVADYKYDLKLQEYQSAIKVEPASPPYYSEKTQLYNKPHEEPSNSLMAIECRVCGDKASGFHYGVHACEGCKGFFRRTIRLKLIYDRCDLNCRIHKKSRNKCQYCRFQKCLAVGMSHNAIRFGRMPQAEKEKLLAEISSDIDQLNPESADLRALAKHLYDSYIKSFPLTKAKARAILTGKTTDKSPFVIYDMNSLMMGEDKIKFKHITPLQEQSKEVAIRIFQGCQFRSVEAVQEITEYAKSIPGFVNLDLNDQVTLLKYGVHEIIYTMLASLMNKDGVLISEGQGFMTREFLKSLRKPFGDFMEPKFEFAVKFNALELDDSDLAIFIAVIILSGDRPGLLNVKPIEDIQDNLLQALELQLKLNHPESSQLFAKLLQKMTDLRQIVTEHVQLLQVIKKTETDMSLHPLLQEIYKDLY
frog Thyroid hormone Receptor alpha (TRa), thra-a (gene 397942), sequence (P15204 whole entry, looked up, the tested form may be a part): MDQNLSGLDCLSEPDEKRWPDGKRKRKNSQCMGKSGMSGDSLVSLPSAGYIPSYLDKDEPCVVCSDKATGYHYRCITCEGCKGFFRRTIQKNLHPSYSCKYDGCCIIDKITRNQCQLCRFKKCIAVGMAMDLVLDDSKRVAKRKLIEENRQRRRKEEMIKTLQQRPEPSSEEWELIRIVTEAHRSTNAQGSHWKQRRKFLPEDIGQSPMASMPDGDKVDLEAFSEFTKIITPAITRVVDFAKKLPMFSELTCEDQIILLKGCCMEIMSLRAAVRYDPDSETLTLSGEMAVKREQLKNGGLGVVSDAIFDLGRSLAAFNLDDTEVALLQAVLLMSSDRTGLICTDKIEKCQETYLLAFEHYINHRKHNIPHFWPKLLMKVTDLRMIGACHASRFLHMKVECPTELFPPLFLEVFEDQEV
human Thyroid hormone Receptor alpha (TRa), THRA (gene 7067), sequence (P10827 whole entry, looked up, the tested form may be a part): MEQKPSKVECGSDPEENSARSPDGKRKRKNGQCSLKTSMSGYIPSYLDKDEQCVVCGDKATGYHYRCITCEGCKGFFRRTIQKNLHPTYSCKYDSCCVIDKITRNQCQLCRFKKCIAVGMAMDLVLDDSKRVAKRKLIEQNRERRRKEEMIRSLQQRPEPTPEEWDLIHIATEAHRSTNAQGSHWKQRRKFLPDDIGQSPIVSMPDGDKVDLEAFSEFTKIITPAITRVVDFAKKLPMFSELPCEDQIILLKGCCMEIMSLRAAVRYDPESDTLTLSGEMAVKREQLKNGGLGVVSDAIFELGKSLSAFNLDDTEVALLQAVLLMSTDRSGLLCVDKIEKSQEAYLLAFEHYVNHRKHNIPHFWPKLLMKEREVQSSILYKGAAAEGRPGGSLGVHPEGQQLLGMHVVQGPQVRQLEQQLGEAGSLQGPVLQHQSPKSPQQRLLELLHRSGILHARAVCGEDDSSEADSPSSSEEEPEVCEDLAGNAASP

As to `C#CCOS(=O)OC1CCCCC1Oc1ccc(C(C)(C)C)cc1` (stereo not drawn), the half-maximal activity concentration (AC50) in [1] was 12.1 µM (active); in assay [2], 27.6 µM (active); in [3], 38 µM (active); in assay [4], 7.18 µM (active); in assay [5], 163 µM (active). Moreover, the compound was called inactive in [6], in assay [7], in assay [8], in assay [9] and in assay [10].
Turning to `CO/C=C(/C(=O)OC)c1ccccc1Oc1cc(Oc2ccccc2C#N)ncn1`, the compound was called inactive in assay [2], in assay [5], in [6], in assay [7], in assay [9] and in assay [10]. The half-maximal activity concentration (AC50) in [4] is 0.545 µM (active).
Consider `Fc1ccc(Oc2ccnc3cc(Cl)cc(Cl)c23)cc1`, for which the AC50 in assay [10] was 31.1 µM (active).
In the case of `CCCCOC(=O)c1ccccc1C(=O)OCCCC`, the AC50 is 30.2 µM (active) in assay [1]; 80.3 µM (active) in assay [11]; 100 µM (active) in assay [2]; 100 µM (active) in [3]; 14.4 µM (active) in [4]. Besides, the call in assay [6], in [12], in assay [8], in assay [9], in assay [10] and in [13] was inactive. The outcome in [14], in assay [15], in assay [16], in assay [17], in assay [18] and in assay [19] was inactive. Besides, the outcome in assay [20] was inactive.
For the compound `OC(c1ccc(Cl)cc1)(c1cncnc1)c1ccccc1Cl` (stereo not drawn), the AC50 in assay [1] was 0.941 µM (active); in [11], 6.28 µM (active); in [2] it was 100 µM (active); in assay [3] it was 100 µM (active); in assay [4], 4.78 µM (active); in [6] it was 45.8 µM (active). In addition, the concentration at half-maximal activity (AC50) is 36.7 µM (active) in assay [13]; 1.29 µM (active) in assay [14]; 31.1 µM (active) in assay [15]; 2.57 µM (active) in assay [16]; 0.203 µM (active) in assay [17]; 11.4 µM (active) in [18]. The half-maximal activity concentration (AC50) in assay [19] was 9.94 µM (active); in assay [20], 2.67 µM (active). The outcome in [5], in assay [7] and in [10] was inactive.
